The first experiment concerns the target Serine/threonine-protein kinase PAK 4 (Homo sapiens) (UniProt O96013). The conditions noted are these: at 10 µM.
Chain of Serine/threonine-protein kinase PAK 4 (Homo sapiens) (O96013 whole entry, looked up): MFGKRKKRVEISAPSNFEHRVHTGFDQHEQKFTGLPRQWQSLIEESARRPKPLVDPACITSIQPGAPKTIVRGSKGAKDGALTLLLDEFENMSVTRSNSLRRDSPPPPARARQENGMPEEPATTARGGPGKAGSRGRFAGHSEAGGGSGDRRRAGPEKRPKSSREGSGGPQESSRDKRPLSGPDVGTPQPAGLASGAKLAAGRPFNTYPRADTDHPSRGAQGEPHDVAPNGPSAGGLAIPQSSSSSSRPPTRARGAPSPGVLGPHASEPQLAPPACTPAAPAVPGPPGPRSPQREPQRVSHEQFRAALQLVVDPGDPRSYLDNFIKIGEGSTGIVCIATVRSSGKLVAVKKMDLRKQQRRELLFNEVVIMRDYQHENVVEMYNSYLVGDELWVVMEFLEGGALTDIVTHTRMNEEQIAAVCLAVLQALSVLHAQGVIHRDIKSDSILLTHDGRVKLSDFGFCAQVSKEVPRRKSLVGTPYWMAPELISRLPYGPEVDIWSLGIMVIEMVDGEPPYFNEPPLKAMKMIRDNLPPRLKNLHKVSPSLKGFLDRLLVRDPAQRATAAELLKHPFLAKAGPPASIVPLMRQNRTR
Regarding `O=C(NC(NC(=S)Nc1ccc(F)c([N+](=O)[O-])c1)C(Cl)(Cl)Cl)C(c1ccccc1)c1ccccc1` (configuration not stated), the residual activity worked out at 97%.

With `CC(C)(C)n1nc(Cc2cccc3ccccc23)c2c(N)ncnc21`, the residual activity was determined as 61%.

Regarding `Nc1ncnc2c1c(-c1ccc(Oc3ccccc3)cc1)cn2C1CCCC1`, the residual activity is 64%.

For the compound `O=C1Cc2c([nH]c3ccc([N+](=O)[O-])cc23)-c2ccccc2N1`, the residual activity came out at 21%.

`CC(C)c1nn(-c2c(Cl)cccc2Cl)c2nc(Cc3ccc(OCCO)cc3)[nH]c(=O)c12`: the residual activity was determined as 32%.

Regarding `Cn1sc(=O)n(Cc2ccccc2)c1=O`, the residual activity amounted to 89%.

For the compound `O=C(O)/C=C/c1cc(Br)c(Br)c(Br)c1Br`, the residual activity came to 101%.

Consider `O=C1NC(=O)C(c2c[nH]c3ccccc23)=C1c1c[nH]c2ccccc12`, for which the residual activity turned out to be 65%.

Turning to `Cn1c2ccccc2c2c3c(c4c5ccccc5n(CCC#N)c4c21)CNC3=O`, the residual activity was determined as 2%.

Turning to `O=C1NC(=O)c2c1c1c3ccccc3[nH]c1n1cncc21`, the residual activity turned out to be 82%.

As for `Nc1n[nH]c2nc3ccccc3nc12`, the residual activity is 85%.

Regarding `O=c1cc(N2CCNCC2)oc2c(-c3ccccc3)cccc12`, the residual activity is 85%.

Turning to `CCCC(=O)Oc1ccc2[nH]c(C(=O)c3cc4ccccc4[nH]3)cc2c1`, the residual activity is 84%.

As for `O=C1Nc2ccc(Cl)cc2/C1=C/c1cc(Cl)c(O)c(Cl)c1`, the residual activity was 68%.

In the case of `COc1cc2nccc(Oc3ccc(NC(=S)NC(=O)c4ccccc4C)cc3)c2cc1OC`, the residual activity turned out to be 90%.

On to `Oc1cccc(-c2nc(N3CCOCC3)c3oc4ncccc4c3n2)c1`, for which the residual activity came to 93%.

For the compound `O=C1Cc2c([nH]c3ccc(Br)cc23)-c2ccccc2N1`, the residual activity worked out at 3%.

As to `NC(=O)Nc1sc(-c2ccc(F)cc2)cc1C(N)=O`, the residual activity turned out to be 14%.

As for `COc1ccc(Cl)cc1NC(=O)Nc1cc(C)nc2ccccc12`, the residual activity came out at 88%.

For `O=c1cc(N2CCOCC2)oc2c1ccc1ccccc12`, the residual activity was determined as 94%.

As to `O=C(c1cc2cc(O)ccc2[nH]1)c1cc2cc(O)ccc2[nH]1`, the residual activity is 30%.

In another experiment the target is Serine/threonine-protein kinase PAK 5 (Homo sapiens) (UniProt Q9P286). The conditions noted are these: at 1 µM.
Chain of Serine/threonine-protein kinase PAK 5 (Homo sapiens) (Q9P286 whole entry, looked up): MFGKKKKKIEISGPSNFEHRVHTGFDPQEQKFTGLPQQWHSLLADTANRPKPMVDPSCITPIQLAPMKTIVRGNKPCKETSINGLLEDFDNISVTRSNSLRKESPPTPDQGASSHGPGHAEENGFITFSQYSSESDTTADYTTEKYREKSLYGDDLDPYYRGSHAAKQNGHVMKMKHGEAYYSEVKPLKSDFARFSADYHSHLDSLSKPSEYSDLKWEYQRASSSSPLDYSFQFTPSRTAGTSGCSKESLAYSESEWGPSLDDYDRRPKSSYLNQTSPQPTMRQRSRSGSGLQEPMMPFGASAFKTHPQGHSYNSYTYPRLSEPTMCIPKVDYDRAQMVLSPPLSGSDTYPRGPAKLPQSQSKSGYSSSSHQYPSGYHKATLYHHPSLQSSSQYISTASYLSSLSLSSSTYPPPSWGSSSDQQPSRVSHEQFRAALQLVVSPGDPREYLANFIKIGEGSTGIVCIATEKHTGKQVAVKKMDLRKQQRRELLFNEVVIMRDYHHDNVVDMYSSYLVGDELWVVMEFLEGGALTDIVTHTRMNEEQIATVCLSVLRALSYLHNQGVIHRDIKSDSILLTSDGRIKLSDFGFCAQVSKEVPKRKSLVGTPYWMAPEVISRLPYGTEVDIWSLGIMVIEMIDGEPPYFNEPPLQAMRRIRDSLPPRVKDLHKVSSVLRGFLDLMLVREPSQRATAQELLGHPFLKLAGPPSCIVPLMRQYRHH
Consider `COc1cc2ncnc(Nc3cccc(Cl)c3)c2cc1OC`, for which the residual activity stood at 109%.

As to `CC(C)(C)n1nc(Cc2cccc3ccccc23)c2c(N)ncnc21`, the residual activity was found to be 88%.

Regarding `Nc1ncnc2c1c(-c1ccc(Oc3ccccc3)cc1)cn2C1CCCC1`, the residual activity worked out at 76%.

For `O=C(c1ccccc1)c1ccc(N2CCOCC2)cc1O`, the residual activity was 92%.

Regarding `COc1cc2nccc(Oc3ccc(NC(=O)Nc4cc(C)on4)c(Cl)c3)c2cc1OC`, the residual activity was 82%.

Take `O=C1Cc2c([nH]c3ccc([N+](=O)[O-])cc23)-c2ccccc2N1`: the residual activity was 24%.

As for `CC(C)c1nn(-c2c(Cl)cccc2Cl)c2nc(Cc3ccc(OCCO)cc3)[nH]c(=O)c12`, the residual activity worked out at 73%.

For the compound `Cn1sc(=O)n(Cc2ccccc2)c1=O`, the residual activity amounted to 97%.

For `Nc1ncnc2c1cnn2-c1ccccc1`, the residual activity turned out to be 92%.

Turning to `O=C1NC(=O)C(c2c[nH]c3ccccc23)=C1c1c[nH]c2ccccc12`, the residual activity was found to be 99%.

As to `Cn1c2ccccc2c2c3c(c4c5ccccc5n(CCC#N)c4c21)CNC3=O`, the residual activity turned out to be 12%.

As to `Nc1n[nH]c2nc3ccccc3nc12`, the residual activity worked out at 90%.

As for `O=c1cc(N2CCNCC2)oc2c(-c3ccccc3)cccc12`, the residual activity came to 104%.

`CCCC(=O)Oc1ccc2[nH]c(C(=O)c3cc4ccccc4[nH]3)cc2c1`: the residual activity worked out at 100%.

On to `O=C1Nc2ccc(Cl)cc2/C1=C/c1cc(Cl)c(O)c(Cl)c1`, for which the residual activity was determined as 73%.

For `COc1cc2nccc(Oc3ccc(NC(=S)NC(=O)c4ccccc4C)cc3)c2cc1OC`, the residual activity stood at 83%.

As to `Oc1cccc(-c2nc(N3CCOCC3)c3oc4ncccc4c3n2)c1`, the residual activity was 84%.

For `O=C1Cc2c([nH]c3ccc(Br)cc23)-c2ccccc2N1`, the residual activity stood at 35%.

For the compound `NC(=O)Nc1sc(-c2ccc(F)cc2)cc1C(N)=O`, the residual activity worked out at 67%.

As to `N#C/C(=C1/Nc2ccccc2S1)c1ccnc(NCCc2cccnc2)n1`, the residual activity was found to be 84%.

Take `COc1ccc(Cl)cc1NC(=O)Nc1cc(C)nc2ccccc12`: the residual activity is 80%.

Consider `O=c1cc(N2CCOCC2)oc2c1ccc1ccccc12`, for which the residual activity was 94%.

For `Nc1ncnc2[nH]nc(Nc3ccc(F)cc3)c12`, the residual activity is 104%.

Another experiment has the same target. The conditions noted are these: at 10 µM.
On to `COc1cc2ncnc(Nc3cccc(Cl)c3)c2cc1OC`, for which the residual activity worked out at 84%.

For the compound `O=C(NC(NC(=S)Nc1ccc(F)c([N+](=O)[O-])c1)C(Cl)(Cl)Cl)C(c1ccccc1)c1ccccc1` (configuration not stated), the residual activity stood at 66%.

For the compound `CC(C)(C)n1nc(Cc2cccc3ccccc23)c2c(N)ncnc21`, the residual activity amounted to 77%.

Consider `Nc1ncnc2c1c(-c1ccc(Oc3ccccc3)cc1)cn2C1CCCC1`, for which the residual activity is 44%.

Consider `O=C(c1ccccc1)c1ccc(N2CCOCC2)cc1O`, for which the residual activity was determined as 114%.

On to `COc1cc2nccc(Oc3ccc(NC(=O)Nc4cc(C)on4)c(Cl)c3)c2cc1OC`, for which the residual activity was 52%.

Regarding `O=C1Cc2c([nH]c3ccc([N+](=O)[O-])cc23)-c2ccccc2N1`, the residual activity stood at 25%.

As to `CC(C)c1nn(-c2c(Cl)cccc2Cl)c2nc(Cc3ccc(OCCO)cc3)[nH]c(=O)c12`, the residual activity was 21%.

As for `Cn1sc(=O)n(Cc2ccccc2)c1=O`, the residual activity is 94%.

Consider `O=C(O)/C=C/c1cc(Br)c(Br)c(Br)c1Br`, for which the residual activity is 82%.

On to `Cn1c2ccccc2c2c3c(c4c5ccccc5n(CCC#N)c4c21)CNC3=O`, for which the residual activity was 14%.

As to `O=C1NC(=O)c2c1c1c3ccccc3[nH]c1n1cncc21`, the residual activity came out at 91%.

Regarding `Nc1n[nH]c2nc3ccccc3nc12`, the residual activity amounted to 70%.

Turning to `O=c1cc(N2CCNCC2)oc2c(-c3ccccc3)cccc12`, the residual activity was found to be 95%.

For the compound `O=C1Nc2ccc(Cl)cc2/C1=C/c1cc(Cl)c(O)c(Cl)c1`, the residual activity worked out at 62%.

Take `COc1cc2nccc(Oc3ccc(NC(=S)NC(=O)c4ccccc4C)cc3)c2cc1OC`: the residual activity is 67%.

For `Oc1cccc(-c2nc(N3CCOCC3)c3oc4ncccc4c3n2)c1`, the residual activity was determined as 84%.

Take `O=C1Cc2c([nH]c3ccc(Br)cc23)-c2ccccc2N1`: the residual activity was found to be 17%.

On to `NC(=O)Nc1sc(-c2ccc(F)cc2)cc1C(N)=O`, for which the residual activity amounted to 27%.

Take `N#C/C(=C1/Nc2ccccc2S1)c1ccnc(NCCc2cccnc2)n1`: the residual activity stood at 72%.

As to `COc1ccc(Cl)cc1NC(=O)Nc1cc(C)nc2ccccc12`, the residual activity stood at 100%.

`O=c1cc(N2CCOCC2)oc2c1ccc1ccccc12`: the residual activity was 81%.

In the case of `Nc1ncnc2[nH]nc(Nc3ccc(F)cc3)c12`, the residual activity was found to be 97%.

Usually residual activity stands for the signal under treatment as a percentage of the control signal.

(Values after ChEMBL document CHEMBL2218924, “A broad activity screen in support of a chemogenomic map for kinase signalling research and drug discovery” (Biochem J, 2013).)
